Most compounds without a hit are left out; they make up all but 4.1% or so of the library.
Jurkat NFkB inh – inhibitors of induced NF-kB luciferase reporter, primary screen, TCR NF-kB activation inhibitor project, cell-based, luminescence, uHTS; Jurkat, PMA/ionomycin-induced NF-kB luciferase reporter; inhibition, % at 4 µM; 330,000 tested, 0.53% active; AID 435003, 2010; in the data active = inhibition above about 50%
Gli-Sufu antag – Gli-Sufu pathway antagonists, primary screen, luciferase luminescence, Sufu-KO-LIGHT cells, uHTS | inhibition, % at 5 µM | Sufu-KO-LIGHT fibroblasts, Gli luciferase reporter luminescence | 340,000 tested, 0.74% active;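 active = inhibition above about 55%, limit read from the data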;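 also: 0% = DMSO-treated cells and 100% = wells with medium but no cells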
697 NFkB inh – inhibitors of PMA/ionomycin-induced NF-kB reporter, 697 cells, primary screen, B-cell NF-kB inhibitor project, cell-based, luminescence, uHTS; 697 B-cell NF-kB luciferase reporter, 16 h; inhibition, % at 4 µM; 330,000 tested, 0.33% active; AID 435022, 2010; in the data active = inhibition above about 35%
aSyn 5UTR inh – MLPCN primary screen, SNCA 5' untranslated region; alpha-synuclein 5'UTR reporter, inhibitor activity; inhibition, % (tested at 7.5 µM); 300,000 tested, 0.82% active; in the data active = inhibition above about 60%; inconclusive = no clear call, values can overlap the other calls;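 also: H4 neuroglioblastoma cells stably carrying SNCA 5'UTR luciferase fusion; 0% = DMSO wells and 100% = positive control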
KLF5 inhibitor – KLF5 expression inhibitors, primary screen, DLD-1 cells, luminescence; inhibition, % at 5 µM; 290,000 tested, 0.23% active; DLD-1 KLF5 promoter-luciferase reporter;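 active = inhibition above a per-plate limit of that plate's mean compound inhibition plus 3 SD, cut at about 60% in these data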;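 also: 0% = DMSO wells and 100% = LY294002 at 200 µM; higher means less KLF5 promoter-driven luciferase light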
Mdm2 MdmX PPI – inhibitors of human Mdm2-MdmX association, primary screen, cell-based, luminescence, split luciferase, SaOS-2, uHTS | SaOS-2 split-luciferase Mdm2/MdmX complementation | inhibition, % at 8 µM | 330,000 tested, 3% active | AID 485346, 2010;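 active = inhibition of at least 50% at 8 µM in the primary screen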
Target sequence (O15151 whole entry, looked up): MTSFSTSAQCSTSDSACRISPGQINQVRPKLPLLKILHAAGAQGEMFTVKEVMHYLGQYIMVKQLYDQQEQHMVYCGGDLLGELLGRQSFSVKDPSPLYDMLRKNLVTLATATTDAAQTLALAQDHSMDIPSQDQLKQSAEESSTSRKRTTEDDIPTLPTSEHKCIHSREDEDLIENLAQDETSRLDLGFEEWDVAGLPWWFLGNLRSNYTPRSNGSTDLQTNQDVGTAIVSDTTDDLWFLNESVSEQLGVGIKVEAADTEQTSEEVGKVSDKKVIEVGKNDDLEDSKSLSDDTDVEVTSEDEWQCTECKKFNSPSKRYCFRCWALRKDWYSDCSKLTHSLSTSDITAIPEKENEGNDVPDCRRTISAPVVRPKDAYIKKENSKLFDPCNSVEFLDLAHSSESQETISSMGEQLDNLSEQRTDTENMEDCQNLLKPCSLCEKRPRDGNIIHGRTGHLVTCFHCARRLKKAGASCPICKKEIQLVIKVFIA
Target sequence (Q00987 whole entry, looked up): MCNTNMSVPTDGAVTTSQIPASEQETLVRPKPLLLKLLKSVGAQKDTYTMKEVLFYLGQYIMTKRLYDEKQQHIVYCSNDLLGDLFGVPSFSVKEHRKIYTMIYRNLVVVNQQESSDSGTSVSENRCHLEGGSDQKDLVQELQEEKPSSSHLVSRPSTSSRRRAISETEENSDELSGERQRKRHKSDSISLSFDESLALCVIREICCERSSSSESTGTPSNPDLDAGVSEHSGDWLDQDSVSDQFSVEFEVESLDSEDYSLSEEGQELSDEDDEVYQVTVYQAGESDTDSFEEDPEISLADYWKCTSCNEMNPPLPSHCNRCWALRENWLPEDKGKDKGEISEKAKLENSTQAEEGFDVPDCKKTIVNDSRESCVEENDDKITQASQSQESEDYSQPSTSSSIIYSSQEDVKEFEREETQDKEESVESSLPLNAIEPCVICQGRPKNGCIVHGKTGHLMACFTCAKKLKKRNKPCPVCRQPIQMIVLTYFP
Mdm2 MdmX conf – Mdm2-MdmX complex disruptors, retested hits, confirmation, luminescence, single concentration; shares compounds with Mdm2 MdmX PPI; Mdm2-MdmX binding, luminescent assay; inhibition, % at 8 µM; 10,000 tested, 55% active; in the data active = inhibition above about 40%
FLuc counter – full-length luciferase signal inhibition, confirmation, counter-screen for Mdm2/MdmX interaction inhibitor project, cell-based, single concentration, SaOS-2; shares compounds with Mdm2 MdmX PPI; SaOS-2 full-length luciferase counterscreen, luminescence; inhibition, % at 8 µM; 6,200 tested, 77% active;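 active = mean inhibition at 8 µM reaching about 37%, which flags the compound as non-specific, limit read from the data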;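 also: p53-null SaOS-2 cells with luciferase driven by a doxycycline-inducible promoter; compound on cells about two nights before reading with doxycycline added after day one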
Starred values were filed as active, the others as inactive.

Results for COc1cccc(CCc2nnc(CCC(=O)N3CCCC3c3nccs3)o2)c1 (stereo not given) ?
Jurkat NFkB inh: -2; Gli-Sufu antag: 3; 697 NFkB inh: 13; aSyn 5UTR inh: -17; KLF5 inhibitor: 4; Mdm2 MdmX PPI: -8

What do the screens show for `CCN(C(=O)c1cc2c(=O)[nH]c3ccc(C)cc3c2s1)c1ccc(F)cc1`?
Jurkat NFkB inh: -11; Gli-Sufu antag: 11; 697 NFkB inh: -17; aSyn 5UTR inh: -8; KLF5 inhibitor: -16; Mdm2 MdmX PPI: 48

Results for Cc1ccc(C)c(OCc2nnc(NC(=O)c3ccc4c(c3)OCO4)s2)c1 ?
Jurkat NFkB inh: 17; Gli-Sufu antag: 0; 697 NFkB inh: 4; aSyn 5UTR inh: 7; KLF5 inhibitor: 2; Mdm2 MdmX PPI: 69*; Mdm2 MdmX conf: 28

Results for O=C(NCC1CCCO1)C(c1ccncc1)N(Cc1cccs1)C(=O)Cn1nnc(-c2ccc(F)cc2)n1 (stereo not given) ?
Jurkat NFkB inh: 4; Gli-Sufu antag: 9; 697 NFkB inh: 13; aSyn 5UTR inh: 19; KLF5 inhibitor: -10; Mdm2 MdmX PPI: 14

What do the screens show for `Cc1ccc(CNS(=O)(=O)c2ccc(-c3cnc(C4CC4)o3)cc2)cc1`?
Jurkat NFkB inh: -6; Gli-Sufu antag: 0; 697 NFkB inh: -17; aSyn 5UTR inh: -15; KLF5 inhibitor: -38; Mdm2 MdmX PPI: 13

Results for CCN1C(=NCC(C)C)N[C@@H](c2cccc(C(F)(F)F)c2)C(C(=O)OC)=C1C ?
Jurkat NFkB inh: 4; Gli-Sufu antag: 26; 697 NFkB inh: -7; aSyn 5UTR inh: 16; KLF5 inhibitor: 0; Mdm2 MdmX PPI: 57*; Mdm2 MdmX conf: 33; FLuc counter: 60*

How did O=C(Oc1c(CN2CCOCC2)cc(Cl)c2cccnc12)c1cccs1 do in these assays?
Jurkat NFkB inh: 18; Gli-Sufu antag: 9; 697 NFkB inh: -11; aSyn 5UTR inh: 108*; KLF5 inhibitor: 8; Mdm2 MdmX PPI: 65*; Mdm2 MdmX conf: 43*; FLuc counter: 43*

Results for Cn1cc([N+](=O)[O-])c(C(=O)Nc2ccc(C3CCCCC3)cc2)n1 ?
Jurkat NFkB inh: -62; Gli-Sufu antag: -52; 697 NFkB inh: -55; aSyn 5UTR inh: 45; KLF5 inhibitor: -149; Mdm2 MdmX PPI: 59*; Mdm2 MdmX conf: 27; FLuc counter: 154*

Results for Cc1cc(Br)cc2c(C(=O)NCC3CCCO3)cc(-c3cccs3)nc12 (stereo not given) ?
Jurkat NFkB inh: -11; Gli-Sufu antag: -6; 697 NFkB inh: -57; aSyn 5UTR inh: -46; KLF5 inhibitor: -29; Mdm2 MdmX PPI: 56*; Mdm2 MdmX conf: 15

How did O=S(=O)(c1ccc(-c2cnc(C3CC3)o2)cc1)N1CCN(c2ccccc2)CC1 do in these assays?
Jurkat NFkB inh: 21; Gli-Sufu antag: 6; 697 NFkB inh: -5; aSyn 5UTR inh: 3; KLF5 inhibitor: -52; Mdm2 MdmX PPI: 59*; Mdm2 MdmX conf: 2

Results for O=C(OCC(=O)N1CCN(C(=O)c2ccco2)CC1)c1cc(-c2ccc(Cl)c(Cl)c2Cl)nc2ccccc12 ?
Jurkat NFkB inh: 2; Gli-Sufu antag: -5; 697 NFkB inh: -22; aSyn 5UTR inh: 8; KLF5 inhibitor: -5; Mdm2 MdmX PPI: 57*; Mdm2 MdmX conf: 8

Results for C/C(=N\NC(=O)c1cccnc1)c1ccc(OC2OCCOC2Oc2ccc(/C(C)=N/NC(=O)c3cccnc3)cc2)cc1 (stereo not given) ?
Jurkat NFkB inh: -6; Gli-Sufu antag: 3; 697 NFkB inh: 6; aSyn 5UTR inh: -22; KLF5 inhibitor: 14; Mdm2 MdmX PPI: 13

Results for CCCSC1=C(C#N)C(c2ccc(OC)cc2)C2=C(CC(C)(C)CC2=O)N1 (stereo not given) ?
Jurkat NFkB inh: 12; Gli-Sufu antag: 4; 697 NFkB inh: 10; aSyn 5UTR inh: 14; KLF5 inhibitor: -16; Mdm2 MdmX PPI: -31

Results for COc1ccc(N2CCc3c(C)nc4c(OC)cc(OC)cc4c32)c(OC)c1 ?
Jurkat NFkB inh: 23; Gli-Sufu antag: 31; 697 NFkB inh: -16; aSyn 5UTR inh: 31; KLF5 inhibitor: -10; Mdm2 MdmX PPI: 40

How did Cc1c(Nc2cc(Cl)c3nonc3c2[N+](=O)[O-])c(=O)n(-c2ccccc2)n1C do in these assays?
Jurkat NFkB inh: 18; Gli-Sufu antag: 45; 697 NFkB inh: 10; KLF5 inhibitor: 3; Mdm2 MdmX PPI: 99*; Mdm2 MdmX conf: 98*; FLuc counter: 57*

How did COc1cccc(CC(=O)OCC(=O)NC(Cc2ccccc2)C(C)=O)c1 (stereo not given) do in these assays?
Jurkat NFkB inh: 7; Gli-Sufu antag: -16; 697 NFkB inh: 10; aSyn 5UTR inh: 3; Mdm2 MdmX PPI: -1

Results for COc1cc(/C=C2\SC(=Nc3ccccc3)N(CCc3c[nH]c4ccccc34)C2=O)ccc1OC(C)C(=O)O (stereo not given) ?
Jurkat NFkB inh: -9; Gli-Sufu antag: 6; 697 NFkB inh: -8; aSyn 5UTR inh: -12; KLF5 inhibitor: -39; Mdm2 MdmX PPI: 21

How did Cc1ccc(Oc2c(C(N)=O)cc([N+](=O)[O-])cc2[N+](=O)[O-])cc1 do in these assays?
Jurkat NFkB inh: 6; Gli-Sufu antag: 0; 697 NFkB inh: -10; aSyn 5UTR inh: -8; KLF5 inhibitor: 16; Mdm2 MdmX PPI: 95*; Mdm2 MdmX conf: 95*; FLuc counter: 52*

Results for c1ccc(Nc2nc(NCc3ccco3)c3ccccc3n2)cc1 ?
Jurkat NFkB inh: -10; Gli-Sufu antag: 56*; 697 NFkB inh: -67; aSyn 5UTR inh: -67; KLF5 inhibitor: -31; Mdm2 MdmX PPI: 78*; Mdm2 MdmX conf: 2

What do the screens show for `CSCCC(N=C(NS(=O)(=O)c1ccc(C)cc1)c1ccccc1)C(=O)O` (stereo not given)?
Jurkat NFkB inh: 6; Gli-Sufu antag: -3; 697 NFkB inh: -1; aSyn 5UTR inh: 5; KLF5 inhibitor: -16; Mdm2 MdmX PPI: 16

Results for CC1(C(=O)NCCCN2CCOCC2)Oc2cccnc2NC1=O (stereo not given) ?
Jurkat NFkB inh: -3; Gli-Sufu antag: -16; 697 NFkB inh: 8; aSyn 5UTR inh: 1; KLF5 inhibitor: -20; Mdm2 MdmX PPI: 5

How did CC(C)c1cc(C(C)C)c(S(=O)(=O)N2c3ccccc3[C@@]3(Br)C[C@H]4C(=O)N[C@@H](Cc5ccccc5)C(=O)N4[C@@H]23)c(C(C)C)c1 do in these assays?
Jurkat NFkB inh: 16; Gli-Sufu antag: -3; 697 NFkB inh: 10; aSyn 5UTR inh: 13; Mdm2 MdmX PPI: 59*; Mdm2 MdmX conf: 27; FLuc counter: 106*

What do the screens show for `CC(=O)c1c(C)[nH]c(C(=O)Nc2ccc(Cl)c(S(=O)(=O)N3CCOCC3)c2)c1C`?
Jurkat NFkB inh: 2; Gli-Sufu antag: 29; 697 NFkB inh: 13; aSyn 5UTR inh: -22; KLF5 inhibitor: 1; Mdm2 MdmX PPI: 59*; Mdm2 MdmX conf: 34
